Records with an inconclusive call do not appear. Active and inactive are the calls of the source. Unless noted, calls come from the whole dose curve; as a rule, active = well fitted curve in the direction sought with a large enough effect; inconclusive = small, poorly fitted or top-dose-only effect, or another doubt; inactive = no such curve, though single readings can be large; an effect the other way counts as inactive or inconclusive.
Legend:
[1] = target: Voltage-gated inwardly rectifying potassium channel KCNH2 (Homo sapiens) (UniProt Q12809); assay: qHTS Assay for Small Molecule Inhibitors of the Human hERG Channel Activity (AID 588834);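 note: lower thallium flux fluorescence means stronger hERG block; nearly all actives have a fitted effect of over 50% in size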; note: potency is the fitted concentration of half-maximal effect
In short: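 Concentration-response qHTS measuring drop in thallium-sensitive dye signal. U2OS cells carrying BacMam hERG; compound exposure ~10 min, then stimulation buffer and 2 min read at 1 sec intervals.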

[2] = target: Glutaminase kidney isoform, mitochondrial (Homo sapiens) (UniProt O94925); assay: qHTS for Inhibitors of Glutaminase (GLS): LOPAC Validation (AID 624146); note: nearly all actives have a fitted effect of over 60% in size; note: potency is the fitted concentration of half-maximal effect
In short: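 Enzyme dispensed in phosphate buffer (45 mM, pH 8.2, 0.02% Tween-20), compounds pinned in, then 1 mM L-glutamine solution and the glutamate oxidase–HRP–Amplex Red mix added; fluorescence read immediately and again after 30 min at room temperature.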

[3] = qHTS of Trypanosoma Brucei Inhibitors: LOPAC Validation (AID 624147); note: 0% is about no effect
In short: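 TbPYK + substrate in 50 mM TEA pH 7.2, 100 mM KCl, 10 mM MgCl2, 0.05% BSA, 0.01% Tween-20; cpd pinned; ADP 130 uM final; 45 min RT; Kinase-Glo Plus 10 min; luminescence endpoint.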

[4] = target: Glucagon-like peptide 1 receptor (Homo sapiens) (UniProt P43220); assay: qHTS of GLP-1 Receptor Agonists: LOPAC Validation (AID 624148);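 note: 0% is about no effect; higher luminescence signal means agonism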
In short: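 HEK293 cells stably co-expressing a cAMP-responsive luciferase reporter and a hypersensitive GLP-1R were plated 12 h at 37 °C and exposed to compounds for 4-6 hr at 37 °C, 5% CO2. Luminescence was read 12 min after adding detection reagent.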

[5] = qHTS of Nrf2 Activators: LOPAC Validation (AID 624149); note: 0% is about no effect
In short: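 AREc32 cells carrying an ARE-driven firefly luciferase were grown overnight in OPTI-MEM with 5% FBS, then exposed to compounds for 24 hr at 37 deg C. Luciferase signal was read after 30 min with Steady-Glo at RT.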

[6] = HTS Assay for Allosteric Antagonists of the Human D2 Dopamine Receptor: Hit Validation in HTRF (AID 624455);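 note: stable D1 dopamine receptor cell line scored for blocking the D1 response; % is set by controls: 0 for no effect and ±100 for the full control effect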
In short: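 Hits were examined in an HTRF assay using cells stably expressing the D1 dopamine receptor, scoring inhibition of the D1-mediated response. The preceding primary screen tracked calcium flux after an EC80 dopamine addition in force-coupled, inducible Hek293 Trex D2 cells.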

[7] = qHTS assay for small molecule agonists of the antioxidant response element (ARE) signaling pathway (AID 651741; active = well fitted activation curve with a large enough effect in the signal ratio; the % refers to the signal ratio; note: potency is the fitted concentration of half-maximal effect)
In short: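 ARE-bla HepG2 cells (beta-lactamase reporter under ARE control) were plated at 2,000 cells/well, preincubated 5 h at 37 C/5% CO2, then treated with DMSO-dissolved compounds for 16 h at 37 C; LiveBLAzer B/G FRET substrate added, fluorescence read after 2 h at room temperature.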

[8] = qHTS assay for small molecule activators of the p53 signaling pathway (AID 651743; active = well fitted activation curve with a large enough effect in the signal ratio, not every such curve was filed as active; the % refers to the signal ratio; note: series mostly up to about 92 µM; % of control where 0% means no effect); details: HCT-116 p53RE-bla, beta-lactamase FRET ratio, 16 h; stronger effect = higher value
In short: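 p53RE-bla HCT-116 cells with a stably integrated beta-lactamase reporter under p53 response elements were plated, rested 5 hours at 37 C/5% CO2, then exposed to compounds in DMSO for 16 hours at 37 C. LiveBLAzer B/G FRET substrate was read after 2 hours at room temperature.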

[9] = qHTS assay for small molecule activators of the nuclear factor-kappa B (NF-kB) signaling pathway (AID 651749; active = well fitted activation curve with a large enough effect in the signal ratio; the % refers to the signal ratio; note: series mostly up to about 77 µM; % of control where 0% means no effect); details: NF-kB-bla ME-180 cells, beta-lactamase FRET ratio, 16 h; stronger effect = higher value
In short: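 ME-180 cells stably carrying a beta-lactamase reporter under an NF-kB response element were exposed to compound or DMSO vehicle for 16 hr at 37C, 5% CO2. Pathway activation was read by FRET, since reporter expression disrupts FRET.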

[10] = qHTS assay for environmental chemicals that activate the Aryl hydrocarbon Receptor (AhR) signaling pathway (AID 651777); details: 1A2-DRE human hepatoma cells, luciferase, 24 h; stronger effect = higher value; note: % of control where 0% means no effect; nearly all actives have a fitted effect of over 15% in size
In short: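 Human hepatoma 1A2-DRE cells, stably carrying a dioxin response element and CYP1A2 promoter driving luciferase, were exposed to compounds for 24 hr at 37 C and 5% CO2. Luciferase signal was then read after 30 min One-Glo at room temperature.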

[11] = target: Peroxisome proliferator-activated receptor alpha (Homo sapiens) (UniProt Q07869); assay: qHTS assay for small molecule agonists of the peroxisome proliferator-activated receptor alpha (PPARalpha) signaling pathway (AID 651778); details: PathHunter PPARalpha complementation, chemiluminescence, 6 h; max response: stronger effect = higher value; note: potency is the fitted concentration of half-maximal effect; for max response: % of control where 0% means no effect
In short: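 Cells plated at 2,000/well and held overnight at 37 C, 5% CO2, then compound added by pin tool for 6 hr; after PathHunter detection reagent and 60 min at room temperature, chemiluminescence from enzyme complementation was read.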

[12] = target: Tumor necrosis factor (Homo sapiens) (UniProt P01375); assay: qHTS assay to identify small molecules that stimulate Tumor Necrosis Factor-alpha (TNF-alpha) secretion (AID 651757; active = well fitted curve in the direction sought with a large enough effect in the signal ratio; the % refers to the signal ratio; note: 0% is about no effect)
In short: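 THP-1 cells were exposed to compounds for 17 hrs at 37 C, after which secreted TNF-alpha was measured by homogeneous HTRF (TR-FRET) using cryptate- and XL665-labeled anti-TNF-alpha antibodies, read after 3 hr at room temperature.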

[13] = qHTS assay to identify small molecules that stimulate interleukin-8 (IL-8) secretion (AID 651758; active = well fitted activation curve with a large enough effect in the signal ratio; the % refers to the signal ratio; note: 0% is about no effect)
In short: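 THP-1, 2000 cells/well; cpd 16 h, 37 C; add cryptate + XL665 anti-IL-8 Abs; RT 1-3 h; TR-FRET read.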

[14] = target: Luciferin 4-monooxygenase (Photinus pyralis) (UniProt P08659); assay: Biochemical firefly luciferase enzyme assay for NPC (AID 624030);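 note: purified P. pyralis luciferase at 10 nM with luciferin and ATP substrate; series mostly up to about 59 µM; 0% = DMSO and -100% = full luciferase inhibition by PTC124 control; nearly all actives have a fitted effect of over 70% in size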
In short: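 Counter-screen for direct inhibition of the luciferase enzyme by approved-drug library compounds, run at 10 nM enzyme in 50 mM Tris acetate (final). Luminescence was read within 5 min of enzyme-buffer addition and normalized to PTC124 versus DMSO (0%).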

[15] = S16 Schwann cell viability assay (CellTiter-Glo assay) (AID 624031);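 note: cellular ATP luminescence as a viability measure; series mostly up to about 58 µM; plate controls were DMSO-treated cells for no effect and cell-free wells for full effect; nearly all actives have a fitted effect of over 70% in size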
In short: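 Native S16 rat Schwann cells in DMEM/10% FBS without phenol red were incubated overnight, then exposed to compounds for 24 h at 37 °C/5% CO2. Viability was read as ATP luminescence (CellTiter-Glo), normalized to no-cell wells and DMSO (0%).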

[16] = S16 Schwann cell PMP22 intronic element firefly luciferase assay (AID 624032);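 note: series mostly up to about 58 µM; plate controls were DMSO for no effect and PTC124 positive control mean for full effect; nearly all actives have a fitted effect of over 30% in size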
In short: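 Rat S16 Schwann cells stably carrying a PMP22 intronic element-driven Fluc reporter were seeded overnight, then exposed to compounds for 24 h at 37 °C. Luminescence was normalized to PTC124 (positive control) and DMSO (0% activity).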

[17] = S16 Schwann cell PMP22 intronic element beta-lactamase assay (AID 624044; calls by dose curve;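 note: 0% = DMSO and -100% = potassium clavulanate positive control; nearly all actives have a fitted effect of over 15% in size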)
In short: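 Rat S16 Schwann cells with beta-Lac driven by a PMP22 intronic element, compound-treated 24 h at 37 °C. LiveBLAzer FRET B/G read: 460 nm normalized to potassium clavulanate vs DMSO; 535 nm FRET as viability; concentration-effect curves classified.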

Voltage-gated inwardly rectifying potassium channel KCNH2 (Homo sapiens), sequence (Q12809 whole entry, looked up): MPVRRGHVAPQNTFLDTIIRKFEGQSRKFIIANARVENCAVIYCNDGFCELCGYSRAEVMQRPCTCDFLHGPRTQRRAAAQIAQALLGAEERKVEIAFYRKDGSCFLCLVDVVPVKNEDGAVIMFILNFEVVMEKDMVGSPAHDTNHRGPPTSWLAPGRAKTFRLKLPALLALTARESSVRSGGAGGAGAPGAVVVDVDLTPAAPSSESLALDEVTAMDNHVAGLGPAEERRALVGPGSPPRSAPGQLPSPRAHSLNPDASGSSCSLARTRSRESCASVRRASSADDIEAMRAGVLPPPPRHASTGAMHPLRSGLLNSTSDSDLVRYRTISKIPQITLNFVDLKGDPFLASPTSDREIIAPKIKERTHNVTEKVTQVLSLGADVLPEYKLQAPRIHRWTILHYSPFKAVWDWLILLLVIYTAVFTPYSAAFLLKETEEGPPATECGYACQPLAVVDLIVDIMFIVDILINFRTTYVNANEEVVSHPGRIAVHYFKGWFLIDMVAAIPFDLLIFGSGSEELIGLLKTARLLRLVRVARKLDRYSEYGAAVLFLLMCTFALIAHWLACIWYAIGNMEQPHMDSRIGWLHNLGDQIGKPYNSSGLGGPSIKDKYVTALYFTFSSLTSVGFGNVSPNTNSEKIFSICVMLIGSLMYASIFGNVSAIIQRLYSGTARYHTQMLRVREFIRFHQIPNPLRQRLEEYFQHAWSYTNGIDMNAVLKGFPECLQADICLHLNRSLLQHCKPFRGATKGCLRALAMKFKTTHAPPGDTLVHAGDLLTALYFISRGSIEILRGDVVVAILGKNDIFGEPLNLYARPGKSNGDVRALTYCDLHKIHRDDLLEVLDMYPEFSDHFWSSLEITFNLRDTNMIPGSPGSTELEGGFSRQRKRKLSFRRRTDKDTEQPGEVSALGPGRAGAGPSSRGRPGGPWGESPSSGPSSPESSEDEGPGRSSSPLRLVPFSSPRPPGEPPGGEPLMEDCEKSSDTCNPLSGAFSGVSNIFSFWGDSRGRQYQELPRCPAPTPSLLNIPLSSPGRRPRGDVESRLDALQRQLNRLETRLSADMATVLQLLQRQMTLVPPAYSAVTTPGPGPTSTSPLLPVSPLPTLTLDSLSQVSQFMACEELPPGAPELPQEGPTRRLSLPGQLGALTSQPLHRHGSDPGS
Peroxisome proliferator-activated receptor alpha (Homo sapiens), sequence (Q07869 whole entry, looked up): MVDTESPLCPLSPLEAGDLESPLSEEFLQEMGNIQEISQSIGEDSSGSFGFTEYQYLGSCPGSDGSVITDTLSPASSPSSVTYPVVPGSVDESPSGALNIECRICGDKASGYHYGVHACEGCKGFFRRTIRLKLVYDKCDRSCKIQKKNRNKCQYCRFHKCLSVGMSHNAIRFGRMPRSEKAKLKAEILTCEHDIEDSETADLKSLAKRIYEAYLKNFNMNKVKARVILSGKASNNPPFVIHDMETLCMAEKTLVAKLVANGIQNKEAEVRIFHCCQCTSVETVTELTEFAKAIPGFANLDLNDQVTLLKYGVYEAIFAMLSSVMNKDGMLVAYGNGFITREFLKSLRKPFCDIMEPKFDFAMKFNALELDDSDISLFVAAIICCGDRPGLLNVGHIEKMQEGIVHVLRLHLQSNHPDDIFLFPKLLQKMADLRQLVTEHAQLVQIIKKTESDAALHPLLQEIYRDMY
Glucagon-like peptide 1 receptor (Homo sapiens), sequence (P43220 whole entry, looked up): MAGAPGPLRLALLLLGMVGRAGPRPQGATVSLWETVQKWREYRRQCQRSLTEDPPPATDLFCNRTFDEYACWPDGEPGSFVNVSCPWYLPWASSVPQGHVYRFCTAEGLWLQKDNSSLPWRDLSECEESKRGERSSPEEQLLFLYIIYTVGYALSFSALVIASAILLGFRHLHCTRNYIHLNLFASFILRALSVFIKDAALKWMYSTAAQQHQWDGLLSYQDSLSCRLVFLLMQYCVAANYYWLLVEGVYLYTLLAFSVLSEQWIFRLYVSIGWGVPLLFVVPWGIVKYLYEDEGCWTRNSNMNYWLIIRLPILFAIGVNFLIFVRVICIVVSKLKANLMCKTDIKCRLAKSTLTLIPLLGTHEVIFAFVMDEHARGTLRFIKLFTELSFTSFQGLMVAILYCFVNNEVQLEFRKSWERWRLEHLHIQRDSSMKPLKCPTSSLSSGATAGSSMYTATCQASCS
Glutaminase kidney isoform, mitochondrial (Homo sapiens), sequence (O94925 whole entry, looked up, canonical isoform): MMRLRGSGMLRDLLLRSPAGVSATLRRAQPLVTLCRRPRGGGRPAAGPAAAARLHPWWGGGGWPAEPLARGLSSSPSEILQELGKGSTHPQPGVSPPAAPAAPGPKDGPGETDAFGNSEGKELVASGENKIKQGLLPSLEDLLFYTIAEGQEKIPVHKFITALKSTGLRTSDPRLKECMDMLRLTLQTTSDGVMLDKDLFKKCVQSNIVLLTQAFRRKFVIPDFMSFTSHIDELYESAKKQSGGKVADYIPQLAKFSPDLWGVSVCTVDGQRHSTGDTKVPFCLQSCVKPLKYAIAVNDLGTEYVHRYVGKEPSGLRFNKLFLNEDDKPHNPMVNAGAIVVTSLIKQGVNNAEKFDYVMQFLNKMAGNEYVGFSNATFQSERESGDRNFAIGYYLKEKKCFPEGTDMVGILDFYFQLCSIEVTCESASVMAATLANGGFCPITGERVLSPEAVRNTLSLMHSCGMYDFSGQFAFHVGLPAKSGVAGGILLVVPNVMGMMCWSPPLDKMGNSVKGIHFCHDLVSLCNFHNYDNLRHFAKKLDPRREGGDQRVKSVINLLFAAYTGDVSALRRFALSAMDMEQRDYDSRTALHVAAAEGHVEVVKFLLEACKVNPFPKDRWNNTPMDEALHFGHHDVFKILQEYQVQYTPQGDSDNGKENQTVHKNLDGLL
Luciferin 4-monooxygenase (Photinus pyralis), sequence (P08659 whole entry, looked up): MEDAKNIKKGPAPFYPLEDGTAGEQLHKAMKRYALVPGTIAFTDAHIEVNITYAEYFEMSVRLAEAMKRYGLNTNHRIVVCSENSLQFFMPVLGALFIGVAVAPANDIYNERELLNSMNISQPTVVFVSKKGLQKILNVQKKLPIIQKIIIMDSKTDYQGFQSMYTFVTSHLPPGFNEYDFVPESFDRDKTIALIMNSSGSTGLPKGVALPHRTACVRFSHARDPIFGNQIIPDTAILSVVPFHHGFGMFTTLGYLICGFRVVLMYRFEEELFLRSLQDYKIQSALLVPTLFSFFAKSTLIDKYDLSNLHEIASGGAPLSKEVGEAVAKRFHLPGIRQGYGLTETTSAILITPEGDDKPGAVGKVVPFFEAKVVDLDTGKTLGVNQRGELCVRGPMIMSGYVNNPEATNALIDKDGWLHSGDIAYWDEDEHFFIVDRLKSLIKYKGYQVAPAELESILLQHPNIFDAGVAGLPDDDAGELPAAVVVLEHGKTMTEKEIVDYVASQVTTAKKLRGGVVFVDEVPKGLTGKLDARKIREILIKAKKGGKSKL
Tumor necrosis factor (Homo sapiens), sequence (P01375 whole entry, looked up): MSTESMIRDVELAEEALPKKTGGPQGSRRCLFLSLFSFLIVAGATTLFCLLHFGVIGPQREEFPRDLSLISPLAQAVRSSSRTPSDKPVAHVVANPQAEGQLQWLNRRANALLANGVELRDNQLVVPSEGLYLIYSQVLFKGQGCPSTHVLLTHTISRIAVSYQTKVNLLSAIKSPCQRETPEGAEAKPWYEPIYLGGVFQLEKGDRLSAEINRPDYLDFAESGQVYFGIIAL

COC1(C2=NCCN2)COc2ccccc2O1 (stereo not given)
inactive: Potency [1] | Potency [2] | Potency [3] | Potency [4] | Potency [5] | Potency [6]

O=[N+]([O-])c1cccc2cn[nH]c12
inactive: Potency [1] | Potency [2] | Potency [3] | Potency [4] | Potency [5] | Potency [6]

OC[C@H]1O[C@@H](n2cnc3cncnc32)[C@H](O)[C@@H]1O
inactive: Potency [1] | Potency [2] | Potency [3] | Potency [4] | Potency [5] | Potency [6]

N#C/C(=C\c1ccc(O)c(O)c1)C(=O)NCCc1ccccc1
active: Potency [1] 3.98 µM | Potency [2] 1.12 µM
inactive: Potency [3] | Potency [4] | Potency [5] | Potency [6]

NCCS(=O)O
inactive: Potency [1] | Potency [2] | Potency [3] | Potency [4] | Potency [5] | Potency [6]

CCCc1c(OCCCOc2ccc(OCC(=O)O)cc2)ccc(C(C)=O)c1O
active: Potency [7] 54.5 µM | Potency [11] 11.2 µM
inactive: Potency [1] | Potency [2] | Potency [3] | Potency [4] | Potency [5] | Potency [6] | activation [8] 16.9% | activation [9] -3.53% | activation [10] 0.459%

C/C(=C\c1ccc(C(=O)O)cc1)c1ccc2c(c1)C(C)(C)CCC2(C)C
active: Potency [7] 27.3 µM

CC(=O)C(C)=O
inactive: activation [8] -1.05% | activation [9] -1.05% | outcome [12] | outcome [13] | max response [11] -2.24%

CCCc1c(-c2ccc(O)cc2)nn(-c2ccc(O)cc2)c1-c1ccc(O)cc1
inactive: activation [9] -3.76% | max response [11] -1.98%

Cc1ccc2c(c1)C(N1CCN(C)CC1)=Nc1cccnc1N2
inactive: Potency [1] | Potency [4] | Potency [5] | Potency [6]

N[C@H](C(=O)O)[C@H](Cc1ccccc1)C(=O)O
inactive: Potency [2] | Potency [3] | Potency [4]

N[C@H](C(=O)O)c1cc(O)cc(O)c1
inactive: Potency [1] | Potency [3] | Potency [4] | Potency [5] | Potency [6]

O=C(O)Cc1ccc(O)c(O)c1
inactive: Potency [1] | Potency [4] | Potency [5] | Potency [6]

CCCCCCCCCCCCCCCCCCOC[C@H](COP(=O)([O-])OCC[N+](C)(C)C)OC
inactive: outcome [14] | outcome [15] | outcome [16] | outcome [17] | Potency [2] | Potency [3] | Potency [4] | Potency [6]

CCCCCCCCCCCCCCSCC(=O)O
inactive: Potency [1] | Potency [3] | Potency [4] | Potency [5] | Potency [6] | activation [8] 1.79% | activation [9] 3.35% | activation [10] 0.376%
active: Potency [11] 10 µM

CC1=C(C(=O)O)N2C(=O)[C@@H](NC(=O)C(N)C3=CCC=CC3)[C@H]2SC1 (stereo not given in full)
inactive: Potency [1] | Potency [3] | Potency [4] | Potency [6]

NC1CCN(O)C1=O (stereo not given)
inactive: Potency [1] | Potency [3] | Potency [4] | Potency [5] | Potency [6]

Nc1ncnc2c1nc(Sc1ccc(Cl)cc1)n2[C@H]1OC2COP(=O)(O)O[C@@H]2C1O (stereo not given in full)
inactive: Potency [2] | Potency [3] | Potency [4]

[Li+]
inactive: Potency [2] | Potency [3] | Potency [4] | Potency [5] | Potency [6]

Cc1nc2n(c(=O)c1CCN1CCC(c3noc4cc(F)ccc34)CC1)CCCC2O (stereo not given)
inactive: Potency [2] | Potency [3] | Potency [4] | Potency [5]

C[C@H]1CC2C3CCC4=CC(=O)C=C[C@]4(C)[C@@]3(Cl)[C@@H](O)C[C@]2(C)[C@@]1(O)C(=O)CO (stereo not given in full)
inactive: Potency [2] | Potency [3] | Potency [4] | Potency [5] | Potency [6]

Cc1nc2c(OCc3ccccc3)cccn2c1CC#N
inactive: Potency [1] | Potency [3] | Potency [4] | Potency [6]

N[C@@H](Cc1ccc(F)cc1)C(=O)O
inactive: Potency [2] | Potency [3] | Potency [4] | Potency [5] | Potency [6]

COc1cc(/C=C(\C#N)C(=O)Nc2nnc(C(F)(F)F)s2)ccc1OCc1ccc(C(F)(F)F)cc1C(F)(F)F
inactive: Potency [2] | Potency [3] | Potency [4] | Potency [5]

CCCOC(=O)c1c(-c2ccccc2)nc(CC)c(C(=O)SCC)c1CCC
inactive: Potency [2] | Potency [3] | Potency [4] | Potency [5]

COc1ccc2c(c1)c(CC(=O)O)c(C)n2Cc1ccc(Cl)cc1
inactive: Potency [1] | Potency [3] | Potency [4] | Potency [5] | Potency [6]

N#CC(C#N)=C(N)/C(C#N)=C/c1ccc(O)cc1
inactive: Potency [1] | Potency [3] | Potency [4] | Potency [5] | Potency [6]

CCCn1c(=O)c(C)cn2nc(N)nc12
inactive: Potency [2] | Potency [3] | Potency [4] | Potency [5]

CC(C)NC[C@H](O)COc1ccc(CC(N)=O)cc1
inactive: outcome [15] | outcome [16] | Potency [2] | Potency [4] | Potency [5]

Oc1cc(O)c2c(c1)O[C@H](c1ccc(O)c(O)c1)[C@@H](O)C2
inactive: Potency [1] | Potency [3] | Potency [4] | Potency [5] | Potency [6]

O=S(=O)(c1cccc2c(Cl)cccc12)N1CCCNCC1
inactive: Potency [2] | Potency [3] | Potency [4] | Potency [5] | Potency [6]

CCCCCCCCCCCCCCC[C@H](O)[C@H](N)CO
inactive: outcome [14] | outcome [16] | outcome [17] | Potency [2] | Potency [3] | Potency [4] | Potency [5]

NC[C@@H]1O[C@H](c2ccccc2)Cc2c1ccc(O)c2O
inactive: Potency [2] | Potency [3] | Potency [4] | Potency [5]

Source: PubChem BioAssay (NCATS)
